Inconclusive results are not listed. The source made the active and inactive calls. Unless noted, calls follow the shape of the dose curve; as a rule, active = well fitted curve in the direction sought with a large enough effect in the repeat runs; inconclusive = weak or mixed curves; inactive = no such curve, though single readings can be large; an effect the other way counts as inactive or inconclusive.
Legend:
[1] = qHTS assay to identify aromatase inhibitors - cell viability counter screen (AID 743084);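 also: cells stimulated with testosterone during compound exposure; nearly all actives have a fitted effect of over 55% in size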; also: potency is read from the fitted curve at half-maximal effect
[2] = qHTS assay to identify small molecule that activate the aryl hydrocarbon receptor (AhR) signaling pathway - cell viability counter screen (AID 743086);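 also: HepG2 liver cells carrying the AhR DRE luciferase reporter; series mostly up to about 70 µM; nearly all actives have a fitted effect of over 45% in size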
Outline: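 HepG2-AhR-luc (HG2L7.5c1) cells, 4000/well, were preincubated 5 h at 37C, exposed to compound in qHTS format for 24 hr at 37C, then given CellTiter-Fluor for 30 min; viability was read as fluorescence in the reporter wells.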

[3] = molecular target: Peroxisome proliferator-activated receptor gamma (Homo sapiens) (UniProt P37231); assay: qHTS assay to identify small molecule agonists of the peroxisome proliferator-activated receptor gamma (PPARg) signaling pathway (AID 743094; active = well fitted activation curve with a large enough effect in the signal ratio in the repeat runs, not every such curve was filed as active; the % refers to the signal ratio; also: potency is read from the fitted curve at half-maximal effect)
Peroxisome proliferator-activated receptor gamma (Homo sapiens), sequence (P37231 whole entry, looked up): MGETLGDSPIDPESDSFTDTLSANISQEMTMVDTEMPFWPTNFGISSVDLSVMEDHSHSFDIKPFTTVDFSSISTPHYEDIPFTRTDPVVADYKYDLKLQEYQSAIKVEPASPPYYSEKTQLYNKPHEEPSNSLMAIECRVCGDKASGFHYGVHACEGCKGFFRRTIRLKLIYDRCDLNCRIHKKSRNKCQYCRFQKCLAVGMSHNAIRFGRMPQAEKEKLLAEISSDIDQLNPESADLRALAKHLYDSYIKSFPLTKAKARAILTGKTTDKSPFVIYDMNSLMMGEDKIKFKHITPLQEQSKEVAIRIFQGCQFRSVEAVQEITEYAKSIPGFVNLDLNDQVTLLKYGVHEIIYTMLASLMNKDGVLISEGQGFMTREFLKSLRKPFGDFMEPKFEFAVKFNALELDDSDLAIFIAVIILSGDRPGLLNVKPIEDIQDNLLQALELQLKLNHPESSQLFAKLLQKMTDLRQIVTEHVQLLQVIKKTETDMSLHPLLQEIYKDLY
Outline: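 Beta-lactamase FRET fluorescence was the read-out after a 1 h room-temperature substrate step, following 17 h compound treatment at 37C of HEK293H cells expressing a UAS-driven bla reporter responsive to PPARg.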

[4] = molecular target: Peroxisome proliferator-activated receptor gamma (Homo sapiens) (UniProt P37231); assay: qHTS assay to identify small molecule antagonists of the peroxisome proliferator-activated receptor gamma (PPARg) signaling pathway (AID 743191; calls by dose curve; also: series mostly up to about 63 µM; nearly all actives have a fitted effect of over 30% in size)
Outline: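 GeneBLAzer PPARg UAS-bla HEK293H cells carrying a UAS-driven beta-lactamase reporter were plated at 3000 cells/well, preincubated 5 h at 37C, then given compound for 17 h at 37C; LiveBLAzer B/G FRET substrate was read after 1 h at room temperature.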

[5] = qHTS assay to identify small molecule antagonists of the peroxisome proliferator-activated receptor gamma (PPARg) signaling pathway - cell viability counter screen (AID 743194); also: nearly all actives have a fitted effect of over 55% in size
Outline: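 PPARg-UAS-bla HEK293H cells were plated, rested 5 h at 37 C, then treated with compounds plus rosiglitazone (50 nM final) for 17 h at 37 C; viability was then read by CellTiter-Glo luminescence after 30 min at room temperature.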

[6] = qHTS assay for small molecule agonists of the antioxidant response element (ARE) signaling pathway (AID 743202; active = well fitted activation curve with a large enough effect in the signal ratio in the repeat runs, not every such curve was filed as active; the % refers to the signal ratio; also: potency is read from the fitted curve at half-maximal effect)
Outline: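 Compounds delivered in DMSO to ARE-bla HepG2 cells (2,000 cells/well, pre-incubated 5 h) and left 16 h at 37 C. LiveBLAzer B/G FRET substrate then added for 2 h at RT before fluorescence reading.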

[7] = qHTS assay for small molecule agonists of the antioxidant response element (ARE) signaling pathway - cell viability counter screen (AID 743203; calls by dose curve; also: nearly all actives have a fitted effect of over 55% in size)
Outline: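 HepG2 cells carrying ARE-driven beta-lactamase; 2,000 cells/well; 5 hrs plating; compound pinned from DMSO; 16 hrs 37C/5% CO2; CellTiter-Glo added; 30 min RT; luminescence.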

[8] = qHTS assay to identify small molecule agonists of the peroxisome proliferator-activated receptor delta (PPARd) signaling pathway - cell viability counter screen (AID 743211); also: nearly all actives have a fitted effect of over 55% in size
Outline: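 Luminescent ATP viability assay (CellTiter-Glo, 30 min RT) in UAS-bla HEK293H cells carrying the PPAR delta reporter construct, 3000 cells/well, after a 17 h compound treatment at 37 C.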

[9] = molecular target: Peroxisome proliferator-activated receptor delta (Homo sapiens) (UniProt Q03181); assay: qHTS assay to identify small molecule agonists of the peroxisome proliferator-activated receptor delta (PPARd) signaling pathway (AID 743212; calls by dose curve; also: potency is read from the fitted curve at half-maximal effect)
Peroxisome proliferator-activated receptor delta (Homo sapiens), sequence (Q03181 whole entry, looked up): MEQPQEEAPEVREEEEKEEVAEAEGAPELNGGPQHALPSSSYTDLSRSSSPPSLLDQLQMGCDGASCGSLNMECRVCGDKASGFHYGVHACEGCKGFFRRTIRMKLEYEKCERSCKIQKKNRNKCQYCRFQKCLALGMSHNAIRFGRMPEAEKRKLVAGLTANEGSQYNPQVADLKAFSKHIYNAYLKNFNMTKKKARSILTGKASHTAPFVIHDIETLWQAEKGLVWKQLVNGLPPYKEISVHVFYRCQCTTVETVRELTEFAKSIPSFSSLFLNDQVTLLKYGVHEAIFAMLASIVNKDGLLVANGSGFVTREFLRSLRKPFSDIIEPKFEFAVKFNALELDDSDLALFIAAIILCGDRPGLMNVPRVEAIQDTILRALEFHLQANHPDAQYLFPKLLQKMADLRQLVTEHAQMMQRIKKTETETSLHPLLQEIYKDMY
Outline: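 A PPARd-bla HEK293H line with beta-lactamase under an Upstream Activator Sequence is treated with compounds at 37 C. Substrate loading for 2 h at room temperature precedes the fluorescence measurement.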

[10] = qHTS assay to identify small molecule agonists of the farnesoid-X-receptor (FXR) signaling pathway - cell viability counter screen (AID 743218); also: nearly all actives have a fitted effect of over 45% in size
Outline: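 HEK 293T FXR-bla cells; 5 h pre-incubation, 16 h compound exposure at 37 C; LiveBLAzer substrate 2 h RT, then CellTiter-Glo 30 min RT, luminescence.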

[11] = qHTS assay to identify small molecule antagonists of the farnesoid-X-receptor (FXR) signaling pathway - cell viability counter screen (AID 743221; active = well fitted cell-killing curve with a large enough effect in the repeat runs, not every such curve was filed as active; also: nearly all actives have a fitted effect of over 50% in size)
Outline: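 In GeneBLAzer FXR-UAS-bla HEK 293T cells stimulated with 50 uM chenodeoxycholic acid (final), compounds acted for 16 h at 37 C. Viability was assessed afterwards by CellTiter-Glo luminescence.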

[12] = molecular target: Vitamin D3 receptor (Homo sapiens) (UniProt P11473); assay: qHTS assay to identify small molecule antagonists of the vitamin D receptor (VDR) signaling pathway (AID 743223; active = well fitted inhibition curve with a large enough effect in the signal ratio in the repeat runs, not every such curve was filed as active; the % refers to the signal ratio)
Vitamin D3 receptor (Homo sapiens), sequence (P11473 whole entry, looked up): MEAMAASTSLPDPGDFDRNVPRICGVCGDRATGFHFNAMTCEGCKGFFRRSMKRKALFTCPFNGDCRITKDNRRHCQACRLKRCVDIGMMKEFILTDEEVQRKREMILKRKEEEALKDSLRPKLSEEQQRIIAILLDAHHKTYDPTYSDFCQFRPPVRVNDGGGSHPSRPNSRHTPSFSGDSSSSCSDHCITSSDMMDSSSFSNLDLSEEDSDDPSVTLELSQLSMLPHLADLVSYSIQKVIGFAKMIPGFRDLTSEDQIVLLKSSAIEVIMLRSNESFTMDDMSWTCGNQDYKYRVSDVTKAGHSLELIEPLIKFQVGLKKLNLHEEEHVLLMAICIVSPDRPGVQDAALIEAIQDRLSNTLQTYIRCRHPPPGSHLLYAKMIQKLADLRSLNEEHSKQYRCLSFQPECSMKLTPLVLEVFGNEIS
Outline: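 Agonist 1alpha,25-dihydroxyvitamin D3 (3 nM in well) was added with each compound to VDR-bla cells preincubated 4 h. Cells stood 16 h at 37C, then FRET substrate 2 h at room temperature; fluorescence intensity recorded.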

[13] = qHTS assay for small molecule activators of the heat shock response signaling pathway - cell viability counter screen (AID 743209); also: nearly all actives have a fitted effect of over 50% in size
Outline: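 Luminescence from CellTiter-Glo, added after the beta-lactamase FRET read, gave the viability signal. Cells were HSE-bla HeLa treated with DMSO-dissolved compounds for 5 h at 37 C following overnight plating.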

[14] = qHTS assay for small molecule activators of the heat shock response signaling pathway (AID 743210; active = well fitted activation curve with a large enough effect in the signal ratio in the repeat runs, with a control signal flat, not every such curve was filed as active; the % refers to the signal ratio; also: potency is read from the fitted curve at half-maximal effect;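 as to activation: HeLa cells with beta-lactamase reporter driven by heat shock elements; series mostly up to about 63 µM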)
Outline: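 Reporter gene assay: HeLa cells stably bearing an HSE-bla construct, compound treatment 5 h at 37 C, LiveBLAzer substrate 2.5 h at RT, fluorescence intensity.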

[15] = qHTS assay to identify small molecule antagonists of the peroxisome proliferator-activated receptor delta (PPARd) signaling pathway - cell viability counter screen (AID 743213); also: nearly all actives have a fitted effect of over 50% in size
Outline: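 Viability counter-screen, qHTS format: PPARd-bla HEK293H, L165041 300 nM final, 17 h compound exposure at 37 C, CellTiter-Glo luminescence after 30 min RT.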

[16] = molecular target: Vitamin D3 receptor (Homo sapiens) (UniProt P11473); assay: qHTS assay to identify small molecule agonists of the vitamin D receptor (VDR) signaling pathway (AID 743222; calls by dose curve)
Outline: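 VDR-bla cells, 2,000/well; 4 h preincubation 37C; cpd (DMSO) 16 h; LiveBLAzer B/G substrate 2 h RT; fluorescence intensity read.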

[17] = molecular target: Peroxisome proliferator-activated receptor delta (Homo sapiens) (UniProt Q03181); assay: qHTS assay to identify small molecule antagonists of the peroxisome proliferator-activated receptor delta (PPARd) signaling pathway (AID 743215; active = well fitted inhibition curve with a large enough effect in the signal ratio in the repeat runs, not every such curve was filed as active; the % refers to the signal ratio;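 also: cells stimulated with agonist L165041 at 300 nM final during compound exposure; series mostly up to about 62 µM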)
Outline: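 Read-out is beta-lactamase FRET fluorescence, measured 2 h after substrate addition at room temperature. Beforehand, UAS-bla HEK293H cells carrying the PPARd reporter were exposed to compounds with L165041 at 300 nM final for 17 h at 37 C.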

[18] = molecular target: Aryl hydrocarbon receptor (Homo sapiens) (UniProt P35869); assay: qHTS assay to identify small molecule that activate the aryl hydrocarbon receptor (AhR) signaling pathway (AID 743085); also: nearly all actives have a fitted effect of over 15% in size; also: potency is read from the fitted curve at half-maximal effect;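 as to activation: HG2L7.5c1 human HepG2 liver cells with stably integrated DRE-driven firefly reporter; series mostly up to about 70 µM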
Aryl hydrocarbon receptor (Homo sapiens), sequence (P35869 whole entry, looked up): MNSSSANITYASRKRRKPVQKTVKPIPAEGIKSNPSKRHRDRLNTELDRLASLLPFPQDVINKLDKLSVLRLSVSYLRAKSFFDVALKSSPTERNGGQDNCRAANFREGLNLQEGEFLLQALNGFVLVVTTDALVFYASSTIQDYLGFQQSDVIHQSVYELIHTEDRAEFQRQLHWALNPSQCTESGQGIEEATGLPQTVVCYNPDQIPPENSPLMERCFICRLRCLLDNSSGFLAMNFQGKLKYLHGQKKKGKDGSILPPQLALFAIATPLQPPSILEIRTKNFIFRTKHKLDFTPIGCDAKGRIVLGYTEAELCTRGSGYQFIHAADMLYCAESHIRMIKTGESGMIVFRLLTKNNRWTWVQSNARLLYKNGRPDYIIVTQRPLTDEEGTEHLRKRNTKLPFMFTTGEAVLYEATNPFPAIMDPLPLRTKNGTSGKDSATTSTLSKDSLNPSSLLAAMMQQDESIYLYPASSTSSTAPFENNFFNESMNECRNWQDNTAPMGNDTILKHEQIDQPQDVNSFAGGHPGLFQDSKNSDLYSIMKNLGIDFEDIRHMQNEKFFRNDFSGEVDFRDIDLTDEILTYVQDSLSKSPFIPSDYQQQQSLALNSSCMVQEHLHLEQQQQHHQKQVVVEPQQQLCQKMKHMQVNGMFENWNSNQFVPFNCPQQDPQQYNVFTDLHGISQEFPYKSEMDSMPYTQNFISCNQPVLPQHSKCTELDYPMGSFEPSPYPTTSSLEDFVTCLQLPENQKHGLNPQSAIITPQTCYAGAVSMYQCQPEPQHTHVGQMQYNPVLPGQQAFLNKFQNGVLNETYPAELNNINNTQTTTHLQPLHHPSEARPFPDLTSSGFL
Outline: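 24 h compound exposure, 37C, HepG2-derived HG2L7.5c1 cells with DRE-responsive luciferase. Readouts: fluorescence viability, then luminescence at room temperature after 30 min.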

[19] = molecular target: Bile acid receptor (Homo sapiens) (UniProt Q96RI1); assay: qHTS assay to identify small molecule antagonists of the farnesoid-X-receptor (FXR) signaling pathway (AID 743217; active = well fitted inhibition curve with a large enough effect in the signal ratio in the repeat runs, not every such curve was filed as active; the % refers to the signal ratio)
Bile acid receptor (Homo sapiens), sequence (Q96RI1 whole entry, looked up): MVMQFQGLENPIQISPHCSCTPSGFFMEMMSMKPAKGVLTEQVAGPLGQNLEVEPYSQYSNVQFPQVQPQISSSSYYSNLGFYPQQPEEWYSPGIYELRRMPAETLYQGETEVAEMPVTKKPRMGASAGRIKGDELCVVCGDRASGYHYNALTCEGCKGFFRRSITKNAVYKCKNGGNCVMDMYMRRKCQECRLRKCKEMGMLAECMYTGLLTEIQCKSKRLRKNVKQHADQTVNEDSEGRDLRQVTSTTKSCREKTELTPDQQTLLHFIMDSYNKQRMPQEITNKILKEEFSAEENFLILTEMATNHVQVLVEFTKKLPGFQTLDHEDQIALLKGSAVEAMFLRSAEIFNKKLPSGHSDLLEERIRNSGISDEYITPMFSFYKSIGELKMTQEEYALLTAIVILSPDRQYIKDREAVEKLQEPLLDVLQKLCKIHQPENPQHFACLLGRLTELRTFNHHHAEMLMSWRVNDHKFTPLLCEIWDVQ
Outline: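 HEK 293T FXR-UAS-bla, 5000 cells/well; compound + CDCA 50 uM final; 16 h, 37 °C; B/G FRET substrate 2 h RT; fluorescence.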

[20] = molecular target: Bile acid receptor (Homo sapiens) (UniProt Q96RI1); assay: qHTS assay to identify small molecule agonists of the farnesoid-X-receptor (FXR) signaling pathway (AID 743220; active = well fitted activation curve with a large enough effect in the signal ratio in the repeat runs, not every such curve was filed as active; the % refers to the signal ratio)
Outline: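 Beta-lactamase reporter under UAS control in GeneBLAzer FXR HEK 293T cells (5000/well) measured with LiveBLAzer FRET substrate after 2 h at room temperature. Compound exposure lasted 16 h at 37C.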
% is scaled to controls: 0 for no effect and ±100 for the full control effect.

CCCCCCCC#N
inactive: Potency [1] | Potency [2] | Potency [3] | Potency [4] | Potency [5] | Potency [6] | Potency [7] | Potency [8] | Potency [9] | Potency [10] | Potency [11] | outcome [12]

CCCCCC[C@@H](O)C/C=C\CCCCCCCC(=O)OC
inactive: Potency [1] | Potency [2] | Potency [3] | Potency [5] | Potency [6] | Potency [7] | Potency [13] | Potency [14] | Potency [15] | Potency [11] | Potency [16]

c1cc(CCCc2ccncc2)ccn1
inactive: Potency [1] | Potency [2] | Potency [3] | Potency [5] | Potency [6] | Potency [7] | Potency [13] | Potency [14] | Potency [8] | Potency [15] | Potency [17] | Potency [10] | Potency [11] | Potency [16] | outcome [12]

Cc1ncc(CO)c(C=O)c1O
inactive: Potency [1] | Potency [18] | Potency [3] | Potency [5] | Potency [7] | Potency [13] | Potency [8] | Potency [9] | Potency [15] | Potency [17] | Potency [10] | Potency [11] | Potency [16] | outcome [12]

C=CC(=O)OCCOCCOC(=O)C=C
inactive: Potency [18] | Potency [7]
active: Potency [1] 13.7 µM | Potency [6] 30.8 µM

O=C1OC(=O)C2C3C=CC(C3)C12 (stereo not drawn)
inactive: Potency [1] | Potency [18] | Potency [3] | Potency [5] | Potency [7] | Potency [13] | Potency [14] | Potency [9] | Potency [15] | Potency [10] | Potency [11] | outcome [12]

O=C(OCCCCCCOC(=O)c1ccccc1)c1ccccc1
active: Potency [14] 57.1 µM
inactive: Potency [1] | Potency [18] | Potency [5] | Potency [7] | Potency [9] | Potency [19] | Potency [10] | Potency [20] | Potency [11] | outcome [12]

CC1=CC=C(C(C)C)CC1
inactive: Potency [1] | Potency [18] | Potency [3] | Potency [6] | Potency [7] | Potency [13] | Potency [14] | Potency [8] | Potency [15] | Potency [10] | Potency [11]

Nc1cccc(S(=O)(=O)c2cccc(N)c2)c1
inactive: Potency [1] | Potency [18] | Potency [3] | Potency [5] | Potency [7] | Potency [13] | Potency [14] | Potency [8] | Potency [9] | Potency [17] | Potency [10] | Potency [11] | Potency [16] | outcome [12]

c1ccc(C(O[C@H]2CCCN(CCc3ccc4c(c3)OCO4)C2)c2ccccc2)cc1
active: Potency [18] 26.6 µM
inactive: Potency [1] | Potency [5] | Potency [13] | Potency [9] | Potency [17] | Potency [10] | Potency [11]

CC(=O)[O][Al][O]C(C)=O
inactive: Potency [1] | Potency [18] | Potency [5] | Potency [6] | Potency [7] | Potency [13] | Potency [8] | Potency [15] | Potency [10] | Potency [11]

C=C(C)C(=O)OCCO
inactive: Potency [1] | Potency [18] | Potency [3] | Potency [5] | Potency [7] | Potency [13] | Potency [14] | Potency [8] | Potency [15] | Potency [19] | Potency [20] | Potency [11] | Potency [16] | outcome [12]

CCN(CC)CCOC(=O)C(c1ccccc1)C1CCCCC1 (stereo not drawn)
inactive: Potency [1] | Potency [2] | Potency [3] | Potency [4] | Potency [6] | Potency [7] | Potency [13] | Potency [11] | Potency [16] | outcome [12]

CCN(CC)CCNC(=O)c1cc(Br)c(N)cc1OC
inactive: Potency [1] | Potency [2] | Potency [3] | Potency [4] | Potency [5] | Potency [6] | Potency [13] | Potency [14] | Potency [8] | Potency [10] | Potency [11] | Potency [16] | outcome [12]

CN(C)C(=O)NC1(c2ccccc2)CCN(CC[C@@]2(c3ccc(F)c(F)c3)CN(C(=O)c3ccccc3)CCO2)CC1
inactive: Potency [1] | Potency [18] | Potency [4] | Potency [5] | Potency [6] | Potency [7] | Potency [13] | Potency [14] | Potency [9] | Potency [15] | Potency [19] | Potency [20] | Potency [11] | outcome [12]

Cc1cccc(Nc2ccccc2)c1
inactive: Potency [1] | Potency [18] | Potency [6] | Potency [7] | Potency [13] | Potency [14] | Potency [8] | Potency [15] | Potency [19] | Potency [10] | Potency [20] | Potency [16] | outcome [12]

Brc1c2ccccc2c(Br)c2ccccc12
inactive: activity change, negative = cytotoxicity [1] 12.2% [at 8.47 µM] | viability change, negative = cytotoxic [2] -2.96% [at 8.47 µM] | activity change, negative = cytotoxicity [5] 7.41% [at 5.95 µM] | viability change, negative = cytotoxic [7] 3.8% [at 8.36 µM] | activity change, negative = cytotoxicity [13] 2.9% [at 5.95 µM] | activity change, negative = cytotoxicity [8] 11.2% [at 5.95 µM] | viability change, negative = cytotoxic [15] -15% [at 6.26 µM] | ratio activity, negative = inhibition [17] -10.9% [at 6.26 µM] | activity change, negative = inhibition [19] 14.8% [at 5.95 µM] | activity change, negative = cytotoxicity [11] -3.74% [at 5.95 µM]
active: Potency [3] 1.98 µM | Potency [9] 1.98 µM

CC(C)Nc1ccc(NC(C)C)c2c1C(=O)c1ccccc1C2=O
inactive: Potency [1] | Potency [2] | Potency [3] | Potency [5] | Potency [13] | Potency [14] | Potency [8] | Potency [15] | Potency [17] | Potency [19] | Potency [20] | outcome [12]

Nc1cc(C(=O)O)c(O)c(S(=O)(=O)O)c1
inactive: Potency [18] | Potency [2] | Potency [3] | Potency [5] | Potency [6] | Potency [13] | Potency [14] | Potency [8] | Potency [15] | Potency [10] | Potency [11] | Potency [16] | outcome [12]

Reference: PubChem BioAssay (Tox21)
